Results as given in PubChem BioAssay (NCI).
Compounds without any hit were thinned out: in the full panel of roughly 83,000, 20% have a hit.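 96-well plates, one dose, 48 hours. Percent growth reported; active if below 10.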 Values without a mark were called inactive. Calls of active or inactive are those of the source.

Key:
Assay in all cases: NCI-60 one-dose screen, 48 h (100 = growth as untreated, 0 = no growth, -100 = all killed)
Details in all cases: 10 µM unless noted
DU-145 prostate = test system: DU-145 prostate
K-562 leukemia = test system: K-562 leukemia
MALME-3M melanoma = test system: MALME-3M melanoma
MDA-MB-231 breast = test system: MDA-MB-231 breast
RXF 393 renal = test system: RXF 393 renal
SF-268 CNS = test system: SF-268 CNS
SF-295 CNS = test system: SF-295 CNS
SF-539 CNS = test system: SF-539 CNS
UACC-257 melanoma = test system: UACC-257 melanoma
HCT-15 colon = test system: HCT-15 colon
HT29 colon = test system: HT29 colon
SNB-75 CNS = test system: SNB-75 CNS
SNB-19 CNS = test system: SNB-19 CNS
U251 CNS = test system: U251 CNS
PC-3 prostate = test system: PC-3 prostate
SK-MEL-5 melanoma = test system: SK-MEL-5 melanoma
UACC-62 melanoma = test system: UACC-62 melanoma
LOX IMVI melanoma = test system: LOX IMVI melanoma
SK-MEL-28 melanoma = test system: SK-MEL-28 melanoma

Row | Structure (SMILES) | growth (DU-145 prostate) [%] | growth (K-562 leukemia) | growth (MALME-3M melanoma) | growth (MDA-MB-231 breast) | growth (RXF 393 renal) | growth (SF-268 CNS) [%] | growth (SF-295 CNS) | growth (SF-539 CNS) | growth (UACC-257 melanoma) | growth (HCT-15 colon) | growth (HT29 colon) | growth (SNB-75 CNS) | growth (SNB-19 CNS) [%] | growth (U251 CNS) | growth (PC-3 prostate) | growth (SK-MEL-5 melanoma) | growth (UACC-62 melanoma) | growth (LOX IMVI melanoma) | growth (SK-MEL-28 melanoma)
1 | O=C(/C=C/c1ccc(F)cc1)c1ccc(O)cc1 | 95.5 | 58.7% | 118% | 100% | 105% | 101 | 104% | 93.7% | 95.5% | 73.5% | 93.2% | 95.3% | 91.4 | 66.7% | 95.4% | 94% | 88% | 63.3% | 109%
2 | CN(Cc1ccccc1)S(=O)(=O)/N=C1\NC(=O)NC1=C(Cl)Cl | 25.7 | 1.09% (active) | -19.9% (active) | -2.3% (active) | 55.1% | 56.1 | 98.9% | 0.38% (active) | 68.2% | -69% (active) | 48% | 107% | 68.6 | 18.8% | 35.6% | 95.7% | 62.2% | -84.5% (active) | 11.2%
3 | O=S(=O)(Oc1ccc(-c2nnc(Nc3ccccc3)s2)cc1)C(F)(F)C(F)(F)C(F)(F)C(F)(F)C(F)(F)C(F)(F)F | 107 | 94.4% | 108% | 86.9% | 102% | 100 | 105% | 97.7% | 96.8% | 98.7% | 109% | 99.9% | 101 | 107% | 110% | 108% | 90.8% | 99.8% | 105%
4 | Cc1ccc(NC(=O)c2ccc(CN3CCOCC3)c(C(F)(F)F)c2)cc1Oc1ccc(-c2[nH]nc3ncnc(N)c23)cc1 | 76.9 | 20% | 27.4% | 54.3% | 40.5% | 81.6 | 63.2% | 49.3% | 48.7% | 40.5% | 37% | 112% | 95.5 | 66.9% | 43.4% | 16.3% | 19.4% | 59.1% | 47.8%
5 | COc1cc(OC)c(/C=C/S(=O)(=O)Cc2ccc(OC)c(NCC(=O)NO)c2)c(OC)c1 | 13.8 | 11.6% | 61.8% | 25.4% | -0.671% (active) | 31.9 | 6.88% (active) | -5.59% (active) | 62.4% | 12.9% | 5.84% (active) | 27.6% | 18.5 | 13.4% | 22.7% | -30.6% (active) | 12.4% | 8.14% (active) | 56.8%
6 | N#Cc1c(NC(=O)c2cccc(C(F)(F)F)c2F)sc2c1CCC(=O)C2 | 24.6 | 1.31% (active) | -21.6% (active) | -48% (active) | -67.1% (active) | 11.2 | -19.4% (active) | -41.8% (active) | -36.3% (active) | -49.6% (active) | 4.38% (active) | -66.3% (active) | 15.4 | 0.119% (active) | -43.9% (active) | -91.1% (active) | -56.6% (active) | -8.55% (active) | -71.8% (active)
7 | Brc1ccccc1/C=N/Nc1nc(N/N=C/c2ccccc2Br)nc(N2CCOCC2)n1 | 98.3 | 94.1% | 143% | 103% | 69.6% | 102 | 85.5% | 105% | 104% | 81.1% | 74% | 132% | 101 | 96.5% | 84% | 69.6% | 102% | 103% | 99.3%
8 | COc1cc(-c2nc(-c3ccccc3)[nH]c2-c2ccnc(NCCCNS(=O)(=O)c3cccc(F)c3)n2)ccc1Cl | 54.3 | 23.4% | 64.3% | 64.8% | 36.1% | 59.4 | 25% | 69.5% | 58.7% | 25.7% | 23.1% | 77.4% | 66.3 | 44.5% | 25.2% | 34.2% | 44.1% | 35.5% | 55%
